For twelve molecules, inhibition results are on record in ChEMBL document CHEMBL3433997, “St. Jude Leishmania screening dataset” (2016).

Holding throughout (type): functional
For assay [1], the target named is Solute carrier family 2, facilitated glucose transporter member 1 (Homo sapiens) (UniProt P11166). The assay can be described thus: ST_JUDE_LEISH: Cytotoxicity at 2uM final concentration against transgenic Leishmania Mexicana promastigotes LmGLUT1 that are glucose transport deficient and complemented with the human glucose transporter GLUT1. Activity is measured by DNA content using SYBR green in vitro.
Solute carrier family 2, facilitated glucose transporter member 1 (Homo sapiens), sequence (P11166 whole entry): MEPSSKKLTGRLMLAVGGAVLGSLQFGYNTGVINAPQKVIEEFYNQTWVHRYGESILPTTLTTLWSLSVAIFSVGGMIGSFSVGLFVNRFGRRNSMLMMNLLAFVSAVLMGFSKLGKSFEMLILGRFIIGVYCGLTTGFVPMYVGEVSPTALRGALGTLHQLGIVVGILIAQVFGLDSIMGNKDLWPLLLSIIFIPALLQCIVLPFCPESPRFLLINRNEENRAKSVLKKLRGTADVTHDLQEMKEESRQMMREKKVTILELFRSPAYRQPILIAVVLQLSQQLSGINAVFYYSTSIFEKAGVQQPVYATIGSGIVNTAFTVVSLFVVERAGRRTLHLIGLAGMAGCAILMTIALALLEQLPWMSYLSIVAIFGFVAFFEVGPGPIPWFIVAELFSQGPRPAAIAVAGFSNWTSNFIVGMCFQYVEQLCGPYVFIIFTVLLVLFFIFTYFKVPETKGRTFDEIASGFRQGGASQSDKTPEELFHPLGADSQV

Assay [2] has as its target Hexose transporter 1 (Plasmodium falciparum) (UniProt O97467). The experiment in a line: ST_JUDE_LEISH: Cytotoxicity at 2uM final concentration against transgenic Leishmania Mexicana promastigotes LmPfHT that are glucose transport deficient and complemented with the Plasmodium falciparum hexose transporter. Activity is measured by DNA content using SYBR green in vitro.

In assay [3] the target is Glucose transporter (Leishmania mexicana) (UniProt O61059). The assay can be described thus: ST_JUDE_LEISH: Cytotoxicity at 2uM final concentration against transgenic Leishmania Mexicana promastigotes LmGT2 that are glucose transport deficient and complemented with the L. Mexicana glucose transporter 2. Activity is measured by DNA content using SYBR green in vitro.

Turning to `COC(=O)c1ccc(C2OC3(C(=O)c4ccccc4C3=O)C(OC)=C2Cl)cc1C(C)=O` (stereo unspecified), the inhibition is -2.44% in assay [1], -0.79% in assay [2] and -0.7% in assay [3].
Taken in the same sequence, the figures for `OCCn1c(CNCCCNc2nc3ccccc3[nH]2)cc2c(Cl)cc(Cl)cc21` were 82%, 88.2% and 80.5%.
`Cc1cc(C(=O)CSc2nc3ccccc3n2-c2ccccc2)c(C)n1C1CCS(=O)(=O)C1` (stereo unspecified): the inhibition is 0.82% in assay [1], -1.32% in assay [2] and 0.44% in assay [3].
Take `CCNC(=O)N1CCN(c2nc(-c3ccccc3)nc(COC)c2Cc2ccc(C)cc2)CC1`: the inhibition in assay [1] is 4.13%; in assay [2] it was -1.41%; in assay [3], 3.78%.
Taken in the same sequence, the figures for `Cc1c(C(=O)N(C)C)sc2c1c(=O)n(Cc1ccccc1)c(=O)n2CC(=O)Nc1ccccc1F` were 2.21%, 3.39% and 1.57%.
Taken in the same sequence, the figures for `COc1cccc(C=Cc2nc(=O)c3ccccc3o2)c1OC` were 4.18%, 0.32% and 0.45%.
Consider `Cc1cc(N[C@@H](Cc2ccccc2)C(=O)NCCOc2ccccc2)nc(NCCOc2ccccc2)n1`, for which the inhibition in assay [1] is 1.88%; in assay [2], 0.27%; in assay [3], 2.71%.
Taken in the same sequence, the figures for `Cc1c(F)cc(C(=O)NC2CC2)cc1-c1ccc2c(cnn2S(=O)(=O)c2ccc(C#N)cc2)c1` were -0.7%, 1.11% and 0.73%.
Regarding `CCN(CC)CCCOC(=O)c1ccc2c(c1)-c1ccc(C(=O)OCCCN(CC)CC)c3cccc-2c13`, the values for the inhibition in assay [1], in assay [2] and in assay [3] were 6.8%, 3.93% and 4.24%, respectively.
Taken in the same sequence, the figures for `CCOc1cc(C(=O)Nc2ccc3nc(N(CC)CC)cc(C)c3c2)cc(OCC)c1OCC` were -0.12%, -0.88% and -3.87%.
Taken in the same sequence, the figures for `CN1CCN(CCCN(Cc2ccc(-c3cccc(CNCc4ccc5c(c4)OCO5)c3)cc2)C(=O)NCCc2ccccc2)CC1` were 5.4%, 2.67% and 3.58%.
Take `CC1CN(c2ccc(C(=O)NCC3CC3)cc2NC(=O)OCc2ccccc2)CC(C)O1` (stereo unspecified): the inhibition in assay [1] was 0.19%; in assay [2] it was 0.86%; in assay [3], -0.78%.
